Assay results from PubChem BioAssay AID1159580 (chemical genetic matrix, 2015).
“And” between values parts separate entries of the source, which are not always exact repeats. Equal entries are not always repeated. The campaign covered roughly 5,500 compounds. About 2,000 (36%) were called active. Inconclusive results (about 18%) are left out. Rule as the data show it: active = normalized growth mostly below about 0.91 (no sharp cut-off); inconclusive = no clear call, values can overlap the other calls; inactive = mostly above about 0.92. The list shows a part of the results.

Test: chemical genetic growth profiling, strain panel (AID 1159580);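 also: tested at 20 µM; growth read once vehicle control cultures reached saturation at 30 °C; 1 = growth at the plate median or of vehicle wells; lower values mean less growth of the strain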
Details: S. cerevisiae deletion strains, growth OD

Measured: normalized growth

C[C@]12CCC(=O)C=C1C=CC1C2CC[C@@]2(C)C1CC[C@@]2(O)CCC(=O)O (stereo partly specified)
inactive: locus YAL013W, strain DEP1, active compounds read low 1 | locus YAL021C, strain ccr4, active compounds read low 1.02 | locus YAL026C, strain drs2, active compounds read low 1.01 | locus YAL030W, strain snc1, active compounds read low 1.02 | locus YBL061C, strain skt5, active compounds read low 1.03 | locus YBR009C, strain hhf1, active compounds read low 0.997 | locus YBR021W, strain FUR4, active compounds read low 0.985 | locus YBR023C, strain chs3, active compounds read low 1.02 | locus YBR171W, strain sec66, active compounds read low 1.03 | locus YBR229C, strain ROT2, active compounds read low 0.991 | locus YBR231C, strain swc5, active compounds read low 1.01 | locus YBR279W, strain paf1, active compounds read low 1.03 | locus YCL011C, strain gbp2, active compounds read low 1.03 | locus YCL016C, strain dcc1, active compounds read low 1.01 | locus YCL029C, strain bik1, active compounds read low 0.963 | locus YCL069W, strain vba3, active compounds read low 1.04 | locus YCR088W, strain abp1, active compounds read low 1.03 | locus YDL005C, strain med2, active compounds read low 1.03 | locus YDL035C, strain GPR1, active compounds read low 1.02 | locus YDL040C, strain nat1, active compounds read low 1.04 | locus YDL074C, strain BRE1, active compounds read low 0.969 | locus YDL101C, strain DUN1, active compounds read low 0.982 | locus YDL134C, strain PPH21, active compounds read low 0.99 | locus YDL185W, strain tfp1, active compounds read low 0.982 | locus YDL192W, strain arf1, active compounds read low 0.997 | locus YDR001C, strain nth1, active compounds read low 1.01 | locus YDR069C, strain doa4, active compounds read low 1.01 | locus YDR101C, strain arx1, active compounds read low 0.98 | locus YDR137W, strain rgp1, active compounds read low 0.986 | locus YDR150W, strain NUM1, active compounds read low 1 | locus YDR159W, strain sac3, active compounds read low 0.982 | locus YDR162C, strain NBP2, active compounds read low 1 | locus YDR195W, strain ref2 1.02 | locus YDR297W, strain sur2, active compounds read low 1.02 | locus YDR318W, strain mcm21, active compounds read low 0.986 | locus YDR334W, strain swr1, active compounds read low 1.04 | locus YDR335W, strain msn5, active compounds read low 1.03 | locus YDR388W, active compounds read low 0.988 | locus YDR392W, strain spt3, active compounds read low 0.978 | locus YDR502C, strain sam2, active compounds read low 0.989 | locus YEL003W, strain gim4, active compounds read low 1.02 | locus YEL037C, strain rad23, active compounds read low 1.04 | locus YEL061C, strain CIN8 (second series), active compounds read low 1.02 | locus YEL061C, strain CIN8, active compounds read low 0.999 | locus YER015W, strain faa2, active compounds read low 1.04 | locus YER016W, strain bim1, active compounds read low 1 | locus YER110C, active compounds read low 0.986 | locus YER111C, strain swi4, active compounds read low 1.03 | locus YER155C, strain BEM2 (second series), active compounds read low 1.02 | locus YER155C, strain BEM2, active compounds read low 0.986 | locus YER167W, strain BCK2, active compounds read low 1.01 | locus YFR010W, strain ubp6, active compounds read low 1.04 | locus YGL078C, strain dbp3, active compounds read low 0.983 | locus YGL086W, strain mad1, active compounds read low 1 | locus YGL167C, strain pmr1, active compounds read low 1.02 | locus YGL173C, strain kem1, active compounds read low 1.01 | locus YGL227W, strain vid30, active compounds read low 1.01 | locus YGL240W, strain doc1, active compounds read low 0.968 | locus YGL248W, strain PDE1, active compounds read low 0.994 | locus YGL253W, strain hxk2, active compounds read low 1.03 | locus YGR078C, strain PAC10, active compounds read low 0.987 | locus YGR135W, strain pre9, active compounds read low 0.988 | locus YGR229C, strain SMI1, active compounds read low 1.03 | locus YGR252W, strain gcn5, active compounds read low 1.07 | locus YHR013C, strain ard1, active compounds read low 1.02 | locus YHR027C, strain rpn1, active compounds read low 1.02 | locus YHR030C, strain SLT2, active compounds read low 0.996 and 1.06 | locus YHR079C, strain IRE1 (second series), active compounds read low 0.991 | locus YHR079C, strain IRE1, active compounds read low 1.08 | locus YHR094C, strain hxt1, active compounds read low 0.993 | locus YHR129C, strain ARP1, active compounds read low 0.986 | locus YHR142W, strain chs7, active compounds read low 1.05 | locus YHR200W, strain rpn10, active compounds read low 0.984 | locus YIL066C, strain RNR3, active compounds read low 0.982 | locus YIL073C, strain SPO22, active compounds read low 0.975 | locus YIL125W, strain kgd1, active compounds read low 1.01 | locus YIR030C, strain dcg1, active compounds read low 0.991 | locus YJL092W, strain hpr5, active compounds read low 1.03 | locus YJL095W, strain BCK1 (second series), active compounds read low 1.03 | locus YJL095W, strain BCK1, active compounds read low 0.956 and 1.05 | locus YJL115W, strain asf1, active compounds read low 1.03 | locus YJL129C, strain trk1, active compounds read low 1.06 | locus YJL134W, strain LCB3, active compounds read low 0.997 | locus YJL154C, strain vps35, active compounds read low 1.01 | locus YJL164C, strain tpk1, active compounds read low 1.01 | locus YJL166W, strain qcr8, active compounds read low 0.996 | locus YJL168C, strain set2, active compounds read low 0.987 | locus YJL187C, strain SWE1 (second series), active compounds read low 0.971 | locus YJL187C, strain SWE1, active compounds read low 1.03 | locus YJR043C, strain POL32, active compounds read low 0.974 | locus YJR066W, strain TOR1, active compounds read low 0.976
